Measurements: PubChem BioAssay AID651644 (National Center for Advancing Translational Sciences (NCATS), 2012)
The campaign covered roughly 360,000 compounds. About 750 (0.21%) were called active. Entries that show only a call come without a potency. Another 2% or so got no clear call; they are omitted. Calls come from the whole dose curve; as a rule, active = well fitted falling curve with a large enough effect; inconclusive = small, poorly fitted or top-dose-only effect; inactive = no such curve, though single readings can be large or run the other way. The sample as a whole holds a higher share of actives than the screen did.

Assay: qHTS Assay for Inhibitors of the HIV-1 protein Vpr; note: nearly all actives have a fitted effect of over 50% in size
Details: S. pombe RE007 Vpr strain, BacTiter-Glo ATP luminescence, 24 h; series mostly up to 92.2 µM
Text: Human immunodeficiency virus type 1 (HIV-1), the causative agent of AIDS, contains a protein called viral protein R (Vpr) that plays an important role in the viral life cycle and the pathogenesis of HIV-1.
These Vpr specific activities include cytoplasmic-nuclear shuttling, induction of cell cycle G2 arrest and cell killing. The cytoplasmic-nuclear shuttling is believed to participate in nuclear transport of the proviral integration complex (PIC). The cell cycle G2 arrest induced by Vpr is thought to suppress human immune functions by preventing T cell clonal expansion and to provide an optimized cellular environment for maximal levels of viral replication. In addition, Vpr induces apoptosis, which may contribute to the depletion of CD4 T cells in HIV-infected patients. Since the Vpr-specific activities have been linked to such clinical manifestation of AIDS as activation of viral replication, suppression of host immune responses and depletion of CD4+ T-lymphocytes, identification of new molecular probes that can inhibit the Vpr activities could potentially provide a new approach to reduce Vpr-mediated detrimental effects in HIV-infected patients, and thus prolong patient's lives. Currently, there are no anti-Vpr drugs.
A fission yeast (Schizosaccharomyces pombe) model system for the Vpr studies has been developed which measures HIV-1 Vpr-induced cell death. This assay will be used for to screen the NIH Molecular Libraries Small Molecule Repository (MLSMR) identify small molecule HIV-1 Vpr inhibitors.
NIH Chemical Genomics Center [NCGC]
NIH Molecular Libraries Probe Centers Network [MLPCN]
Assay Submitter (PI): Richard Zhao, University of Maryland
The fission yeast RE007 strain was used, which carries a single integrated copy of HIV-1 vpr gene in the yeast chromosome. The starting culture was frozen stock 100ul of yeast RE007 in 150ml of *PMG+AL medium, Incubation in 30 degree plus 99% humidity for 18 hours. Next day dispensed 2.5ul of PMG+AL medium in each well to 1536 well white solid plate, then 23nL compound were delivered to each well using a pin tool. Check OD for overnight culture and add cell density at 0.01 for each well, incubation in 30 degree plus 99% humidity for 24 hours. After add 5 ul of *BacTiter/Glo detect reagent to each well at room temperature for 5 minutes then to red out results with Viewlux CCD camera.
Potency is the fitted concentration of half-maximal effect.

SMILES	Potency	activity change, negative = less growth
CC(C)NC(=O)CSc1ccccc1C(=O)NCc1ccc2c(c1)OCO2	inactive	–
Fc1ccccc1N=C1Nc2cccc3cccc1c23	25.1 µM (active)	–
O=C(O)c1cscn1	inactive	–
Cc1[nH]c(C)c(S(=O)(=O)N2CCC(C)CC2)c1C(=O)N1CCCC1	inactive	–
Cc1[nH]nc(SCC(=O)NCC(C)C)c1[N+](=O)[O-]	inactive	–
CC(C)CC1(C(=O)NCc2ccccn2)C=CCN1C(=O)c1ccccc1 (stereo unspecified)	inactive	–
COC(=O)/C=C\C(=O)Nc1cccc([N+](=O)[O-])c1	7.94 µM (active)	–
O=C(CCN1CCc2ccccc2C(O)(c2ccccc2)C1)c1ccc2c(c1)OCCO2 (stereo unspecified)	5.62 µM (active)	–
COc1ccc(CN2C(=O)C(CC(=O)NCc3cccc4ccccc34)CC(C(=O)N3CCOCC3)=C2C)cc1 (stereo unspecified)	inactive	–
CC(C)(C)S(=O)N1Cc2cc(C(=O)NCCCN3CCOCC3)nc(-c3cccc(-c4cc5ccccc5o4)c3)c2[C@H]1CCO (stereo partly specified)	inactive	–
COc1ccc(C2(C)NC(=O)N(CC(=O)c3ccc4c(c3)OCO4)C2=O)cc1 (stereo unspecified)	inactive	–
O=S(=O)(NCCS(=O)(=O)N1CCN(c2ccccc2)CC1)c1ccc(F)cc1	inactive	–
COc1cc(/C=N\NC(=O)c2nonc2N)c(OC)cc1Br	inactive	–
COC(=O)C1CCN(C(=O)COC(=O)c2cc(S(=O)(=O)N3CCOCC3)ccc2C)CC1	inactive	–
Cc1ccc(NC(=O)C2CCC(C(C)(C)C)CC2)cc1S(=O)(=O)N1CCOCC1 (stereo unspecified)	inactive	–
O=c1[nH][nH]c2c1[C@H](c1ccc(Cl)cc1)O[C@H](CCc1ccccc1)C2	inactive	–
O=C(c1ccc(Cl)c(S(=O)(=O)N2CCCCCC2)c1)N1CCN(c2ccc(O)cc2)CC1	inactive	–
CN(C)c1cccc(NC(=O)c2ccc(-c3ccc(F)c(F)c3)c3ccoc23)c1	–	5.61% [at 18.4 µM] (inactive)
O=C(Nc1ccccc1)c1nnsc1S(=O)(=O)c1ccc(Cl)cc1	6.31 µM (active)	–
NC1=C([N+](=O)[O-])C(c2ccccc2)C2=C(CCCC2=O)O1 (stereo unspecified)	inactive	–
Cc1ccc2cc3cc(C(=O)N4CCCCCC4)oc3nc2c1	inactive	–
O=C(Nc1cccc2ccccc12)c1onc2c1CCCC2	14.1 µM (active)	–

SMILES	Potency	activity change, negative = less growth
CC1Cc2ccccc2N1C(=O)c1cc2sccc2n1Cc1ccccc1 (stereo unspecified)	inactive	–
CCSc1ccccc1C(=O)Nc1ccc2c(c1)OCO2	28.2 µM (active)	–
Clc1ccc(-c2nc3ccccn3c2CN2CCSCC2)cc1	inactive	–
Cc1ccc(S(=O)(=O)N(c2cccc(C)c2)C2CCS(=O)(=O)C2)cc1 (stereo unspecified)	inactive	–
COc1cccc(C(=O)N/N=C(\C)c2cccc(NC(=O)c3ccc(F)cc3)c2)c1OC	inactive	–
CCCCOC(=O)c1ccc(N2C(=O)CC(N3CCN(C/C=C/c4ccccc4)CC3)C2=O)cc1 (stereo unspecified)	inactive	–
O=C(OCC(O)C(O)COC(=O)c1ccccc1)c1ccccc1 (stereo unspecified)	inactive	–
CCn1ncc(C2=NOC(C(=O)N3CCN(c4ccccc4)CC3)C2)c1C (stereo unspecified)	inactive	–
Cc1cccc(NS(=O)(=O)c2ccc(-c3cnc(C4CC4)o3)cc2)c1	inactive	–
CCOC(=O)c1ccc(N2C(=O)CC(N3CCC(C(=O)OCC)CC3)C2=O)cc1 (stereo unspecified)	12.6 µM (active)	–
Cc1cccc(C(=O)NCc2nnc(SC(C)C(=O)Nc3nnc(C)s3)n2C)c1 (stereo unspecified)	inactive	–
O=C(NC(c1ccc(-c2ccccc2)cc1)c1cnccn1)C1CCN(CCOc2ccc(Cl)cc2Cl)CC1 (stereo unspecified)	–	-8.16% [at 18.4 µM] (inactive)
O=C(CCn1nnnc1CN1CCOCC1)N1CCC(c2ccccc2Cl)C1 (stereo unspecified)	inactive	–
O=C(NCc1nnnn1-c1ccc(Cl)cc1)c1ccc([N+](=O)[O-])o1	inactive	–
O=C(Nc1ccc(S(=O)(=O)N2CCc3ccccc3C2)cc1)c1ccccc1	inactive	–
CCC(C)c1ccccc1N1CC(C(=O)N2CCN(S(=O)(=O)c3ccc(F)cc3)CC2)CC1=O (stereo unspecified)	inactive	–
CCOC(=O)N1CCN(S(=O)(=O)c2cc(Br)cc3c2N(C(=O)C2CC2)CC3)CC1	inactive	–
O=C1COc2ccc(C(=O)COC(=O)CCOc3ccccc3)cc2N1	inactive	–
Cc1cccc(C(=O)OCC(=O)NCC(C)C)c1O	inactive	–
O=C(CC1OC(=O)c2ccccc21)NC1CCCCC1 (stereo unspecified)	inactive	–
COc1ccc(C(CNC(=O)c2cc(S(=O)(=O)Nc3cccc(C)c3)ccc2C)N2CCCC2)cc1 (stereo unspecified)	inactive	–
CCOC(=O)c1ccc(-n2c(C)nc3c(cnn3-c3ccccc3C)c2=O)cc1	inactive	–

SMILES	Potency	activity change, negative = less growth
NC(=O)Nc1ccccc1C(=O)NCCc1ccccc1	inactive	–
CN(C)CCOC(=O)C(c1ccccc1)C1(O)CCCC1 (stereo unspecified)	inactive	–
CC(C)Nc1ncnc2c1ncn2[C@H]1CN(Cc2ccncc2)C[C@@H](CO)O1	–	1.71% [at 18.4 µM] (inactive)
CCOC(=O)C(Cc1ccc(N)cc1)N1C(=O)c2ccccc2C1=O (stereo unspecified)	inactive	–
NNC(=O)C1CCCn2c1nc1sc3c(c1c2=O)CCCC3 (stereo unspecified)	inactive	–
COc1ccc(NC(=O)c2cccc(Cl)c2)c[n+]1[O-]	inactive	–
COc1ccc(C(=O)C(OP(=O)(OC)OC)c2ccccc2OC)cc1 (stereo unspecified)	inactive	–
COc1ccccc1N1CCN(S(=O)(=O)c2ccc3c(c2)NC(=O)CS3)CC1	inactive	–
O=C(NNC1CC(=O)N(c2cccc(Cl)c2)C1=O)c1cccnc1 (stereo unspecified)	inactive	–
Nc1nonc1-n1nnc(C(=O)N/N=C/c2ccc(Cl)cc2)c1-c1ccc2c(c1)OCO2	inactive	–
CCOc1ccc(NC(=O)c2ccc(NC(=O)C3CCCO3)cc2)cc1 (stereo unspecified)	inactive	–
COc1ccc(N2CCN(C3CC(=O)N(c4ccc5c(c4)OCCO5)C3=O)CC2)cc1 (stereo unspecified)	inactive	–
CCc1ccc2oc(-c3ccc(N)cc3)nc2c1	11.2 µM (active)	–
O=C1C=CC(=O)N1c1ccc(N2CCCCC2)cc1	2.82 µM (active)	–
Cc1ccc(-c2nn(-c3ccc(F)cc3)cc2C(=O)NCC(c2cccs2)N2CCOCC2)cc1 (stereo unspecified)	inactive	–
COC(=O)c1cc(C(=O)OC)cc(N2C(=O)CC(N3CCN(c4ccccc4)CC3)C2=O)c1 (stereo unspecified)	inactive	–
CCOc1ccc(CCNC(=O)CSc2cc(=O)n(C)c3ccc(Cl)cc23)cc1OCC	inactive	–
Cc1cccc(C)c1NC(=O)Nc1ccccc1-n1ccnc1	inactive	–
CC(C)C(c1nnnn1C1CCCCC1)N1CCN(C(=O)c2ccco2)CC1 (stereo unspecified)	inactive	–
COP1(=O)C[C@@H](O)[C@@H](O)[C@@H](COCc2ccccc2)O1 (stereo partly specified)	inactive	–
C=CS(=O)c1sc(Cl)c(N2CCOCC2)c1[N+](=O)[O-] (stereo unspecified)	12.6 µM (active)	–
O=C(NC1=CC(=O)c2ccccc2C1=O)c1ccccc1	12.6 µM (active)	–
